Experimental findings from PubChem BioAssay AID588436 (Broad Institute, 2011) are described below.

Hit rate of the full screen: of about 350,000 compounds, about 550 (0.16%) were called active. Many of the other results were omitted from the sample, so actives are more common in it than they were. Values without a mark were called inactive. Rule as the data show it: active = activation mostly above about 9.7% (no sharp cut-off); inconclusive = no clear call, values can overlap the other calls; inactive = mostly below about 3.7%.

The experiment is described as follows: induces V. cholerae light production without autoinducers, primary screen, BH1578 luxS cqsA deficient, single point (AID 588436). As to conditions: V. cholerae BH1578 lux reporter, luminescence, 6 h, at 18.7 µM; hits give high values.
With `COC(=O)C1=C(C)N(c2ccc(C)cc2)/C(=C/c2ccc(O)cc2)C1=O`, the activation is -0.588%.

As to `CC1CN(C(=O)CN2C(=O)NC(C)(c3ccccc3)C2=O)CC(C)O1` (stereo unspecified), the activation entry is “inactive”.

In the case of `CC(C)Cc1ccc(S(=O)(=O)N2CCN(C(=O)c3ccco3)CC2)cc1`, the activation was -6.25%.

Turning to `CCOP(=O)(OCC)C(Nc1cccc(C)c1)c1ccc(F)cc1` (stereo unspecified), the activation was -0.244%.

For the molecule `Cc1cc(NC(=O)CN2CCC(O)(c3cccc(F)c3)CC2)no1`, the activation is -11.8%.

Regarding `COc1ccc(Cl)cc1NC(=O)COc1ccc2c(c1)OCO2`, the activation is -2.78%.

For the molecule `O=C(Nc1ccc2oc(-c3ccc4ccccc4c3)nc2c1)c1cccs1`, the activation is 25% (active).

`c1ccc(Cc2cc[n+](Cc3ccccc3)cc2)cc1`: the activation was -0.465%.

With `CCCCC(=O)Nc1ccccc1N1CCN(c2ccc(F)cc2)CC1`, the activation result was “inactive”.

Consider `O=[N+]([O-])c1cnc2ccc3ccccc3c2c1`, for which the activation was 31.2% (active).

Turning to `CCC(=O)NC(NCC1CCCO1)C(Cl)(Cl)Cl` (stereo unspecified), the activation is 16.7% (active).

As to `Cc1ccc(SCC(=O)Nc2nncs2)cc1`, the activation entry was “inactive”.

In the case of `Cc1c(C#N)c2ncn(CC#N)c(=O)c2n1-c1ccccc1`, the activation was 25% (active).

With `Cc1ccsc1-c1nc(CSCC(=O)NCCN2CCCC2)c(C)o1`, the activation was -0.308%.

Regarding `COc1ccc2[nH]c(=O)c(CN(Cc3cccnc3)S(=O)(=O)c3ccccc3F)cc2c1`, the activation was 0.282%.

For `O=S(=O)(NC1CCCCC1)c1ccc(F)c2ccccc12`, the activation is -0.148%.

Consider `CCOC(=O)c1nnn(-c2nonc2-n2cccc2)c1CN1CCC(C(=O)OCC)CC1`, for which the activation entry is “inactive”.

For `CCCC(=O)Nc1ccc2c(c1)nc1n2CCSC1`, the activation was -5%.

Consider `CC(NC(=O)COC(=O)C1CCN(S(=O)(=O)c2ccccc2C(F)(F)F)CC1)c1ccccc1` (stereo unspecified), for which the activation was -0.574%.

With `O=C(O)C1CCCN1c1nc(Cl)ccc1[N+](=O)[O-]` (stereo unspecified), the activation result is “inactive”.

As to `CCn1c2c(c3ccc(OC)cc31)CCCC2=O`, the activation result is “inactive”.

`CCOc1ccc(Oc2nc(C)cc(OC)n2)nn1`: the activation was -0.469%.

Take `O=C(C1CC(=O)N(c2ccc(F)cc2)C1)N1CCN(c2ccccc2)CC1` (stereo unspecified): the activation was -0.28%.

`CC(=O)OCC(COC(C)=O)OC(C)=O`: the activation is -1.4%.

With `Cc1sc2nc(COC(=O)C(NC(=O)c3ccc(Cl)cc3Cl)C(C)C)[nH]c(=O)c2c1C` (stereo unspecified), the activation was -0.176%.

As for `Cc1onc(-c2ccccc2)c1C(=O)N1CCOCC1`, the activation was 16.7% (active).

As to `CCNC(=O)CCc1nc(-c2ccc(C(C)(C)C)cc2)no1`, the activation result is “inactive”.

For the molecule `COC(=O)C1=C(C)NC(=O)NC1/C=C/c1ccccc1` (stereo unspecified), the activation was 33.3% (active).

For `CN(CC(=O)Nc1ccc(OC(F)(F)F)cc1)C(=O)C1CCC1`, the activation is 18.8% (active).

For `Cc1oc2cc3oc(=O)ccc3cc2c1C`, the activation is -0.488%.

For the molecule `CCn1nnc2cc(C(=O)Nc3ccc(C(=O)OC(C)C)cc3)ccc21`, the activation entry is “inactive”.

`CCCCCCn1c(=O)n2n(c1=O)C[C@]1(OC(=O)NCc3ccc(OC)c(OC)c3)CN(S(=O)(=O)c3ccc(C)cc3)C[C@]1(O)C2`: the activation is -2.08%.

For the molecule `COc1ccc(C(C#N)N2N=C(C)CC2(C)C)cc1` (stereo unspecified), the activation result is “inactive”.

As to `O=C(Nc1ccc2oc(-c3ccccc3F)nc2c1)c1ccco1`, the activation was 0.203%.

`O=C(CCN1C(=O)c2ccccc2C1=O)C1=NN[C@@H]2C(=O)N(c3ccc(F)cc3)C(=O)[C@H]12`: the activation was 1.21%.

Take `CC(C[N+](C)(C)C)OC(N)=O` (stereo unspecified): the activation result was “inactive”.

In the case of `CNC(=O)N1c2ccccc2C=Cc2ccccc21`, the activation was -0.261%.

Take `COc1ccc(CC(=O)c2ccc(O)cc2O)cc1OC`: the activation was 1.54%.

Take `O=c1cc(CO)oc(C(Nc2cccc([N+](=O)[O-])c2)c2ccccn2)c1O` (stereo unspecified): the activation was -0.237%.

`Cc1ccnc(NC(=O)CCC(=O)N(CC(=O)NCc2ccccc2)Cc2ccco2)c1`: the activation is -0.537%.

With `COc1cccc(CN(C)C(=O)CC23CC4CC(CC(C4)C2)C3)c1OC`, the activation result is “inactive”.

With `Cc1ccc(-c2nc(CS(=O)(=O)CC(=O)NCc3ccc4c(c3)OCO4)c(C)o2)cc1`, the activation was -0.345%.

Regarding `Cc1ccc(Cl)cc1NC(=O)C1CCCN(c2cnccn2)C1` (stereo unspecified), the activation was -2.5%.

For `O=C(c1cccs1)n1nc(NCc2ccccc2)nc1NCc1ccccc1`, the activation was -0.325%.

In the case of `CC(C)CNC(=O)COC(=O)/C=C/c1ccccc1[N+](=O)[O-]`, the activation was 13.6%.

As to `CCCCNC(=O)C1CCCN(S(=O)(=O)c2ccc(S(=O)(=O)NCC(C)C)cc2)C1` (stereo unspecified), the activation is -0.448%.

Turning to `CCCC(=O)n1nc(NCc2ccc(OC)cc2)nc1NCc1ccc(OC)cc1`, the activation result is “inactive”.

`Oc1ccc(CNc2ccccc2O)cc1`: the activation is -0.266%.

In the case of `COc1ccccc1C(=O)NC(CCSC)C(=O)NNC(=O)c1csc(N2CCOCC2)n1` (stereo unspecified), the activation entry is “inactive”.

Regarding `O=C(NC1CCN(C(=S)NCc2ccco2)CC1)c1ccc(F)cc1`, the activation entry was “inactive”.

For `CCCc1ccc(C(=O)[C@@H]2[C@@H](C(C)=O)N3c4ccc(F)cc4C=C[C@@H]3[C@@]23C(=O)Nc2ccccc23)cc1`, the activation was -0.383%.

In the case of `Cc1ccsc1C(=O)N[C@@H](C)c1nnc2ccccn12`, the activation was -5.76%.

As for `COc1ccccc1-c1cnn2c(N3CCOCC3)cc(C)nc12`, the activation was -0.198%.

Consider `CN(C)/C=C/c1c(C#N)c(=O)ncn1Cc1ccccc1`, for which the activation entry was “inactive”.

`Cc1cccc(CN2CCC(n3nccc3NC(=O)c3ccccc3C)CC2)n1`: the activation was -0.82%.

For `CSc1ccc(S(=O)(=O)NCc2ccc(Cl)cc2)cc1`, the activation is -1.22%.

Turning to `COc1ccc(CNS(=O)(=O)c2ccc(NC(=O)N3CCCCC3)cc2)cc1`, the activation result was “inactive”.

In the case of `CCN(CC(=O)Nc1ccccc1C(F)(F)F)C(=O)CSCc1c(C)noc1C`, the activation entry was “inactive”.

For `NNC(=O)c1nnn(-c2nonc2N)c1CN1CCCC1`, the activation was 67.1% (active).

For `COc1ccc(S(=O)(=O)N(C)C[C@H]2Oc3c(NC(=O)Nc4ccc5c(c4)OCO5)cccc3C(=O)N([C@H](C)CO)C[C@@H]2C)cc1`, the activation is 1.22%.

Consider `COC(=O)Cc1ccc(OCC(=O)Nc2ccc(OC(F)(F)F)cc2)cc1`, for which the activation was -0.392%.

On to `Cc1cc(C)c(S(=O)(=O)N(C)CC(=O)NCC2CCCO2)c(C)c1` (stereo unspecified), for which the activation was -0.212%.

For `COc1ccc(-c2coc3c(C(=O)NC(C)C)cccc23)c(C)c1`, the activation was -0.54%.

Turning to `CC(=O)Cn1cnc2c(cnn2-c2ccccc2)c1=O`, the activation result is “inactive”.

Regarding `CC(C)n1ncc2c(C(=O)N3CCN(Cc4cccs4)CC3)cc(C3CC3)nc21`, the activation is -0.459%.

As to `Cc1ccc(C(=O)Cc2nnc(C)s2)cc1`, the activation was -0.621%.

For `CCC(=O)N1c2ccc(S(=O)(=O)NCc3ccco3)cc2CC1C` (stereo unspecified), the activation is -0.345%.

On to `CCCc1nc2ccccc2c(C(=O)OCc2nnc(-c3cc(OC)c(OC)c(OC)c3)o2)c1CC`, for which the activation was -0.28%.

`CC(NCc1cccs1)C(=O)Nc1cc(Cl)cc(Cl)c1` (stereo unspecified): the activation is -0.542%.

In the case of `COc1cccc(-n2c(N)cc(=O)nc2SCC(=O)Nc2cc(C)on2)c1`, the activation is 0.462%.

`COc1ccc(Cl)cc1NC(=O)COC(=O)c1ccc(Br)o1`: the activation was 78.5% (active).

As for `COC(=O)c1c(C(=O)OC)c2n(c1C)CCS2`, the activation is -0.577%.

Consider `Cc1cccc(-n2c(SCC(=O)Nc3cccc(S(=O)(=O)NC4=NCCCCC4)c3)nc3ccccc3c2=O)c1C`, for which the activation is -0.796%.

For `CC(CN1CCCCC1)c1ccccc1` (stereo unspecified), the activation result was “inactive”.

On to `OCCN1CCN(CCO)C1=S`, for which the activation was -0.805%.

For the molecule `COc1ccc(OCCCC(=O)Nc2cccc(S(=O)(=O)N3CCCCCC3)c2)cc1`, the activation is -0.87%.

`O=C(CN1CCCCCC1)Nc1ccc(Br)cc1Br`: the activation is -7.69%.

With `CN(C)c1ccc(CNC23CN4CN(CN(C4)C2)C3)cc1`, the activation was 54% (active).

`CCOC(=O)C1(CCOC)CCN(Cc2ccc(C(=O)OC)cc2)CC1`: the activation is 0.0345%.

As for `CS(=O)(=O)N1CCC(C(=O)N2CCN(c3ccccc3)CC2)CC1`, the activation result was “inactive”.

Consider `CC(C)CC(=O)N1CCN(Cc2cccc(Cl)c2)CC1`, for which the activation result is “inactive”.

Turning to `CCN(C[C@H]1N[C@@](CC)(C(=O)OC)[C@H]2C(=O)N(Cc3ccccc3)C(=O)[C@@H]12)S(=O)(=O)c1ccc(C(F)(F)F)cc1`, the activation entry is “inactive”.

Take `Cc1ccc(C(=O)N/N=C/c2sc(=O)n(Cc3cccc(C(=O)O)c3)c2Cl)cc1`: the activation was 0.645%.

Consider `COc1cc(C(=O)NCC(=O)NCCSc2ccc(Br)cc2)cc(OC)c1OC`, for which the activation result was “inactive”.

Turning to `COc1ccc(NC(=O)CN(C)C(=O)CNC(=O)C2CCCCC2)cc1`, the activation was 1.72%.

Turning to `O=C(Cc1ccc([N+](=O)[O-])cc1)Nc1ccc(C(=O)N2CCOCC2)cc1`, the activation result is “inactive”.

In the case of `CC(=O)c1ccc(Cc2ncc(C(F)(F)F)cc2Cl)s1`, the activation entry was “inactive”.

Consider `COc1ccc(N2C(=O)NC(NS(=O)(=O)c3ccc(Cl)cc3)(C(F)(F)F)C2=O)cc1` (stereo unspecified), for which the activation was 0.575%.

In the case of `O=C(Nc1ccc2c(c1)CCC2)c1cccc(S(=O)(=O)Nc2ccccc2Cl)c1`, the activation is 0.69%.

In the case of `O=C(COc1coc(CN2CCN(c3ccccc3F)CC2)cc1=O)N1CCc2ccccc21`, the activation was -0.376%.

In the case of `CC(C)CN(C(=O)Cn1c(=O)cnc2ccccc21)C1CCS(=O)(=O)C1` (stereo unspecified), the activation was -2.94%.

On to `COc1ccc2c(c1)c(C(=O)N/N=C/c1cccs1)c(C)n2C`, for which the activation was -0.575%.

For the molecule `CCc1cccc2c(=O)c(C(=O)NCCCOC)c[nH]c12`, the activation result is “inactive”.

On to `CC(C)CNC(=O)COC(=O)/C=C/c1ccco1`, for which the activation was 180% (active).

For the molecule `CC(=O)Nc1ccc(Oc2ccc3c(c2)C(=O)NC3=O)cc1`, the activation was 0.165%.

As to `O=C(CN1CCCCCC1)Nc1ccc(Br)cc1[N+](=O)[O-]`, the activation was 45.8% (active).
